Source: PubChem BioAssay (NCATS)
Results filed as inconclusive are left out. The source made the active and inactive calls. Unless noted, the call rests on the fitted dose curve; in most records, active means well fitted curve in the direction sought with a large enough effect; inconclusive means small, poorly fitted or top-dose-only effect, or another doubt; inactive means no such curve, though single readings can be large; an effect the other way counts as inactive or inconclusive.

How the values were obtained:
[1] = Cell Viability - BJ (AID 421; calls by dose curve;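 further: potency means the concentration at half of the fitted maximal effect; cells exposed to compound for 40 hours at 37 °C before readout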); details: BJ fibroblast viability, qHTS
How it was run: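 Cytotoxicity as drop in intracellular ATP (CellTiter-Glo, 20 min RT) after 40 hr compound exposure of BJ fibroblasts at 37 °C. Titrations scaled between DMSO and 100 uM tamoxifen, Hill-fitted for AC50.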

[2] = Cell Viability - Jurkat (AID 426;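 active means dose-dependent loss of cell ATP signal giving a full or clear fitted curve, ranked by lower potency value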; further: potency means the concentration at half of the fitted maximal effect); details: qHTS
How it was run: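 Luminescent ATP read-out (CellTiter-Glo, 20 min at room temperature) after 40 hr compound exposure at 37 °C of Jurkat E6-1 cells, 5000/well. Decreased ATP taken as cytotoxicity; AC50 from standard Hill equation.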

[3] = Cell Viability - Hek293 (AID 427;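 active means compounds whose dose-response curve shows a full or clear partial loss of cell viability, called from curve shape rather than a numeric limit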;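 further: potency means the concentration at half of the fitted maximal effect; cells exposed to compound for 40 hours at 37 °C before reading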); details: qHTS
How it was run: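 Luminescent ATP content (CellTiter-Glo, 20 min at room temperature) was measured after a 40 hr, 37 °C compound exposure of HEK293 cells. AC50 values came from Hill-equation fits of qHTS concentration-response data normalized to DMSO and 100 uM tamoxifen.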

[4] = Cell Viability - HepG2 (AID 433; calls by dose curve;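 further: potency means the concentration at half of the fitted maximal effect; potency for ATP loss meaning cytotoxicity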); details: qHTS
How it was run: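 In this qHTS format, a 40 h, 37 °C compound incubation of HepG2 cells in complete medium precedes a 20 min CellTiter-Glo step at room temperature. Tamoxifen and doxorubicin serve as positive controls; Hill-equation fits yield AC50.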

[5] = Cell Viability - SK-N-SH (AID 435; calls by dose curve; further: potency means the concentration at half of the fitted maximal effect); details: SK-N-SH neuroblastoma cell viability qHTS
How it was run: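 Human neuroblastoma line, 40 h exposure at 37 °C, ATP quantified via luciferase luminescence; DMSO and 100 uM tamoxifen define 0 and 100% inhibition for AC50 fitting.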

[6] = target: Mitogen-activated protein kinase 10 (Mus musculus) (UniProt Q61831); assay: JNK3 AlphaScreen Assay (AID 530; active means well fitted curve in either direction with a large enough effect, not every such curve was filed as active;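 further: kinase came from lysate of stimulated human HepG2 cells; signal reports phosphorylation of biotinylated GST-cJun 1-79 at Ser73 with 10 µM ATP; on the % scale 0 is the no-effect control and ±100 the full control effect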); details: JNK3 lysate, c-Jun phosphorylation; series mostly up to 57.1 µM
How it was run: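 HepG2 lysate (IL-1b/TNFa pre-activated) + biotin-GST-cJun 1-79 + anti-pSer73 cJun; cpd titration, 15 min RT; ATP 10 uM start; Tris pH 7.6, MgCl2, DTT, vanadate; beads in EDTA buffer; AlphaScreen.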

[7] = Cell Viability - N2a (AID 540); details: N2a mouse neuroblastoma cell viability; activity change, negative = cytotoxicity: at 92.2 µM (top of the series);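 further: plate controls were DMSO alone for no effect and tamoxifen control for full effect; nearly all actives have a fitted effect of over 45% in size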
How it was run: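 N2a mouse neuroblastoma, 1500 cells/well, 5 hr settle; compound 40 hr, 37 °C; CellTiter-Glo 20 min RT; luminescence; Hill-fit AC50.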

[8] = Cell Viability - NIH 3T3 (AID 541); details: NIH 3T3 cell viability, qHTS; activity change, negative = cytotoxicity: at 92.2 µM (top of the series);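 further: plate controls were DMSO alone for no effect and tamoxifen positive control for full effect; nearly all actives have a fitted effect of over 25% in size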
How it was run: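 qHTS format; 40 hr compound exposure, 37 °C; CellTiter-Glo luminescence (cellular ATP) read-out after 20 min at RT. Decrease in ATP = cytotoxicity; AC50 from standard Hill fit.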

[9] = Cell Viability - HUV-EC-C (AID 542); details: HUV-EC-C endothelial cell viability, qHTS; series mostly up to 92.2 µM; further: on the % scale 0 is the no-effect control and ±100 the full control effect; nearly all actives have a fitted effect of over 35% in size
How it was run: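 Luminescent ATP read-out (CellTiter-Glo, 20 min room temperature) after 40 hr compound treatment of HUV-EC-C cells at 37 °C. Concentration-response data fitted with the standard Hill equation to give AC50; tamoxifen and doxorubicin served as positive controls.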

[10] = Cell Viability - H-4-II-E (AID 543); details: H-4-II-E rat hepatoma viability; series mostly up to 92.2 µM; further: on the % scale 0 is the no-effect control and ±100 the full control effect; nearly all actives have a fitted effect of over 35% in size
How it was run: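 qHTS, rat hepatoma H-4-II-E, 1500 cells/well; 40 hr compound exposure, 37 °C; CellTiter-Glo ATP luminescence after 20 min RT; AC50 by standard Hill fit.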

[11] = Cell Viability - SH-SY5Y (AID 544); details: SH-SY5Y neuroblastoma cell viability; viability change, negative = cytotoxic: at 92.2 µM (top of the series); further: nearly all actives have a fitted effect of over 55% in size
How it was run: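 SH-SY5Y, 1500 cells/well, 5 hr pre-incubation 37 °C; cpd 40 hr 37 °C; CellTiter-Glo 20 min RT; luminescence (ATP) read. qHTS concentration-response, Hill fit → AC50. Tamoxifen, doxorubicin as positive controls.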

[12] = Cell Viability - Renal Proximal Tubule (AID 545); details: renal proximal tubule cells viability, primary cells of rat origin; series mostly up to 91.7 µM; further: nearly all actives have a fitted effect of over 40% in size
How it was run: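 In this qHTS format, normal rat kidney-derived proximal tubule cells in complete culture medium receive compound titrations, then sit 40 hours at 37 °C before luciferase-based ATP quantitation; potency is reported as AC50 from concentration-response curves.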

[13] = Cell Viability - Mesenchymal (AID 546); details: mesenchymal cells viability, qHTS; series mostly up to 91.7 µM;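 further: cells exposed to compound for 40 hours before reading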
How it was run: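 Human renal mesenchymal cells (glomerulus-derived), 1000 cells/well, 5 hr 37 °C pre-incubation; compound 40 hr, 37 °C; CellTiter-Glo, 20 min RT; luminescence; AC50 via Hill equation.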

[14] = Cellular Toxicity (caspase-3) HepG2 (AID 654); details: HepG2 caspase-3 activation, luminescence; series mostly up to 92.2 µM;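 further: cells exposed to compound for 16 hours before reading; 0% = DMSO alone and 100% = caspase signal from 100 µM tamoxifen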
How it was run: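 Luminescent Caspase-Glo 3/7 readout after 16 hr compound exposure of human hepatocellular carcinoma HepG2 cells at 37 °C; qHTS concentration-response, normalized DMSO = 0%, 100 uM tamoxifen = 100%; AC50 by standard Hill equation.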

[15] = Cellular Toxicity (caspase-3) Jurkat (AID 655); details: Jurkat caspase-3 activation, luminescence; caspase-3 activation: at 92.2 µM (top of the series), DMSO = 0%, tamoxifen = 100%;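 further: cells exposed to compound for 16 h at 37 °C before reading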
How it was run: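 qHTS in human Jurkat T-cell leukemia line: 16 hr compound treatment at 37 °C, caspase-3/7 activity measured by Caspase-Glo luminescence. AC50 derived from Hill equation.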

[16] = Cellular Toxicity (caspase-3) HUV-EC-C (AID 656); details: HUV-EC-C cells, caspase-3 activation (apoptosis), vehicle = 0, 100 µM tamoxifen = 100%; series mostly up to 92.2 µM;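 further: cells exposed to compound for 16 h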
How it was run: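 Concentration-dependent caspase 3/7 induction was assessed in HUV-EC-C cells exposed for 16 hours. Data scaled between DMSO and tamoxifen (100 uM) controls.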

[17] = Cellular Toxicity (caspase-3) SHSY5Y (AID 657); details: SH-SY5Y caspase-3 activation, DMSO zero, 10 µM staurosporine = 100%; series mostly up to 91.7 µM;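 further: cells exposed to compound for 16 hours at 37 °C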
How it was run: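 Readout: caspase-cleaved peptide-aminoluciferin substrate driving luciferase light in SH-SY5Y neuroblastoma cells after 16 h treatment. Response normalized to DMSO and 10 uM staurosporine controls.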

[18] = Cellular Toxicity (caspase-3) BJ (AID 658); details: BJ fibroblasts, luminescence, normalized: DMSO 0%, staurosporine 100%; series mostly up to 91.7 µM
How it was run: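 qHTS, BJ fibroblasts, 1000 cells/well; 5 hr preincubation, 16 hr compound, 37 °C; Caspase-Glo 3/7 reagent, 1 hr RT; luminescence. DMSO = 0%, 10 uM staurosporine = 100%. Hill-equation AC50.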

[19] = Cellular Toxicity (caspase-3) MRC-5 (AID 659); details: MRC-5 cells, luminescence, normalized: DMSO 0%, 10 µM staurosporine 100%; series mostly up to 91.7 µM;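 further: cells exposed to compound for 16 h at 37 °C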
How it was run: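 MRC-5 fibroblasts, 1500/well; 16 h cpd, 37 °C; Caspase-Glo 3/7, 1 h RT; lumi read. Norm: DMSO = 0%, 10 uM staurosporine = 100%. Hill-fit AC50 from qHTS conc-response.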

[20] = Cell Viability - MRC5 (AID 434; calls by dose curve;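 further: potency means the concentration at half of the fitted maximal effect; potency reflects cytotoxicity seen as loss of intracellular ATP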); details: MRC5 lung fibroblast viability, qHTS
How it was run: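 ATP luminescence read-out (CellTiter-Glo, 20 min RT) after 40 hr, 37 °C compound exposure of 1500 MRC5 cells/well. Data normalized to DMSO (basal) and 100 uM tamoxifen (100% inhibition); AC50 from standard Hill equation.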

CCOC(C)(C)C
inactive: Potency [1] > 92 µM | Potency [2] > 92 µM | Potency [3] > 92 µM | Potency [4] > 92 µM | Potency [5] > 92 µM | outcome [6] | activity change, negative = cytotoxicity [7] -6.59% | Potency [8] | Potency [9] | Potency [10] | Potency [11] | Potency [12] | Potency [13] | Potency [14] | caspase-3 activation [15] -1.17% | outcome [16] | outcome [17] | outcome [18] | outcome [19]

CC(O)COC(C)(C)C (stereo not drawn)
inactive: Potency [1] > 92 µM | Potency [2] > 92 µM | Potency [3] > 92 µM | Potency [4] > 92 µM | Potency [5] > 92 µM | outcome [6] | activity change, negative = cytotoxicity [7] 1.08% | Potency [8] | Potency [9] | Potency [10] | Potency [11] | Potency [12] | Potency [13] | Potency [14] | outcome [16] | outcome [17] | outcome [18] | outcome [19]

C=CCOC(=O)CCCCCCCC
inactive: Potency [1] > 92 µM | Potency [2] > 92 µM | Potency [3] > 92 µM | Potency [4] > 92 µM | Potency [20] > 92 µM | outcome [6] | activity change, negative = cytotoxicity [7] 9.38% | Potency [9] | Potency [10] | Potency [11] | Potency [12] | Potency [13] | Potency [14] | caspase-3 activation [15] -0.392% | outcome [17] | outcome [18] | outcome [19]

Cc1ccc(Cl)cc1
inactive: Potency [1] > 92 µM | Potency [2] > 92 µM | Potency [3] > 92 µM | Potency [4] > 92 µM | Potency [5] > 92 µM | outcome [6] | activity change, negative = cytotoxicity [7] 1.61% | Potency [8] | Potency [9] | Potency [10] | Potency [11] | Potency [13] | Potency [14] | caspase-3 activation [15] 1.47% | outcome [16] | outcome [17] | outcome [18] | outcome [19]

Cc1ccc(N(C)C)cc1
inactive: Potency [1] > 92 µM | Potency [2] > 92 µM | Potency [3] > 92 µM | Potency [4] > 92 µM | Potency [20] > 92 µM | outcome [6] | activity change, negative = cytotoxicity [7] -13.1% | Potency [9] | Potency [10] | Potency [11] | Potency [12] | Potency [13] | Potency [14] | caspase-3 activation [15] 2.02% | outcome [16] | outcome [17] | outcome [18] | outcome [19]

Nc1cccc2c(=O)[nH][nH]c(=O)c12
inactive: Potency [1] > 92 µM | Potency [2] > 92 µM | Potency [3] > 92 µM | Potency [4] > 92 µM | Potency [5] > 92 µM | outcome [6] | activity change, negative = cytotoxicity [7] 9.7% | Potency [8] | Potency [9] | Potency [10] | Potency [11] | Potency [12] | Potency [13] | caspase-3 activation [15] 0.167% | outcome [16] | outcome [17] | outcome [18] | outcome [19]

c1ccc(Oc2ccccc2)cc1
inactive: Potency [1] > 92 µM | Potency [2] > 92 µM | Potency [3] > 92 µM | Potency [4] > 92 µM | Potency [5] > 92 µM | outcome [6] | activity change, negative = cytotoxicity [7] -0.0485% | Potency [9] | Potency [10] | Potency [11] | Potency [12] | Potency [13] | Potency [14] | caspase-3 activation [15] 0.819% | outcome [16] | outcome [17] | outcome [18]

O=C(O)CNC(=O)c1ccc(CO)o1
inactive: Potency [1] > 92 µM | Potency [2] > 92 µM | Potency [3] > 92 µM | Potency [4] > 92 µM | Potency [5] > 92 µM | outcome [6] | activity change, negative = cytotoxicity [7] -13.4% | Potency [8] | Potency [9] | Potency [10] | Potency [11] | Potency [12] | Potency [13] | Potency [14] | caspase-3 activation [15] -2.47% | outcome [16] | outcome [17] | outcome [18] | outcome [19]

Oc1cccc(Nc2ccccc2)c1
inactive: Potency [1] > 92 µM | Potency [2] > 92 µM | Potency [3] > 92 µM | Potency [4] > 92 µM | Potency [20] > 92 µM | activity change, negative = cytotoxicity [7] -16.5% | Potency [8] | Potency [9] | Potency [10] | Potency [11] | Potency [12] | Potency [13] | Potency [14] | caspase-3 activation [15] 2.02% | outcome [16] | outcome [17] | outcome [18] | outcome [19]

CCCCC/C=C/C=C/C=O
inactive: Potency [1] > 92 µM | Potency [3] > 92 µM | Potency [4] > 92 µM | Potency [5] > 92 µM | outcome [6] | Potency [9] | Potency [10] | Potency [11] | Potency [12] | Potency [13] | outcome [16] | outcome [17] | outcome [18] | outcome [19]
active: Potency [2] 29.6 µM | activity change, negative = cytotoxicity [7] -106% | activity change, negative = cytotoxicity [8] -100%

O=Cc1ccc(Cl)cc1
inactive: Potency [1] > 92 µM | Potency [2] > 92 µM | Potency [3] > 92 µM | Potency [4] > 92 µM | Potency [20] > 92 µM | outcome [6] | activity change, negative = cytotoxicity [7] -2.43% | Potency [8] | Potency [9] | Potency [10] | Potency [11] | Potency [13] | Potency [14] | caspase-3 activation [15] -1.13% | outcome [16] | outcome [17] | outcome [18] | outcome [19]

CCCC(Cl)CCCC(Cl)CCC(Cl)CCC(Cl)CCC(Cl)CCCC(Cl)CCC (stereo not drawn)
inactive: Potency [1] > 92 µM | Potency [2] > 92 µM | Potency [3] > 92 µM | Potency [4] > 92 µM | Potency [5] > 92 µM | activity change, negative = cytotoxicity [7] -0.927% | Potency [8] | Potency [9] | Potency [10] | Potency [11] | Potency [13] | Potency [14] | outcome [16] | outcome [17] | outcome [18] | outcome [19]
